Most compounds without a hit are left out; they make up all but 5.2% or so of the library.
FBPA coupling cs = coupling enzyme interference in Giardia aldolase counter-screen; coupling enzyme system counterscreen, AmpLite Red fluorescence; activity change, negative = inhibition, % at 58.2 µM, hits read low; hit rate 0.67% among 290,000; in the data active = activity change below about -30%
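Activity here indicates interference with the coupling reaction, not aldolase inhibition. Compounds at 57.5 uM final met coupling enzymes for 10 min at RT; substrate and AmpLite Red detection followed, with a 525/598 nm fluorescence read after 20 min.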
Tau FP inhib = inhibitors of human tau fibril formation. hit rate 0.39% among 280,000. AID 1468. P10636. K18 P301L tau heparin fibrillization, Alexa594 FP, 6 h. Potency, µM (top dose mostly 57.7 µM), without a hit: at the top dose activity, negative = inhibition, hits mostly inhibitors; note: potency is the fitted concentration of half-maximal effect; nearly all actives have a fitted effect of over 55% in size
Target sequence (P10636 561-689 P618L limits assumed): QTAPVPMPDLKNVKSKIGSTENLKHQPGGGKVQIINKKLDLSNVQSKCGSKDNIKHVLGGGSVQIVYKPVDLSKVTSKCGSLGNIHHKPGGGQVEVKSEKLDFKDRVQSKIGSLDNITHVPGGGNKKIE
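K18 P301L tau (15 uM unlabeled/0.24 uM Alexa 594-labeled, final) + compound + heparin 20 uM final; 100 mM NaOAc pH 7; 6 hr 37 C; ThT 30 uM final added, 1 hr RT; FP ex 555/em 632 nm.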
Tau ThT inhib = blocks human tau fibril formation measured by thioflavin T | recombinant tau K18 P301L, heparin-induced fibrillization, ThT fluorescence | Potency, µM (highest dose often 57.4 µM), without a hit: at the top dose activity, negative = inhibition, most hits filed as inhibitors | hit rate 2.1% among 270,000 | AID 1460; note: potency is the fitted concentration of half-maximal effect; nearly all actives have a fitted effect of over 55% in size
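K18 P301L tau (15 uM + 0.24 uM Alexa 594-tagged), heparin 20 uM, NaOAc pH 7, 6 h 37 C; ThT 30 uM, 1 h RT, ex 450/em 510 nm.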
Tau fluor counter = counter-screen for tau fibril formation inhibitors; Potency, µM (titrated, usually from 57.7 µM), for inactives: top-dose activity change, negative = decrease; AID 1463; tau K18 P301L Alexa594 fluorescence, heparin fibrillization; hit rate 0.93% among 280,000; note: potency is the fitted concentration of half-maximal effect; nearly all actives have a fitted effect of over 55% in size
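Human tau K18 P301L (15 uM unlabeled, 0.24 uM Alexa 594-labeled) in 100 mM sodium acetate pH 7 with 20 uM heparin, 6 hr at 37 C. ThT 30 uM added, 1 hr ambient; Alexa 594 FP and total fluorescence read at 555/632 nm.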
Sfp inh = blocks B. subtilis Sfp PPTase activity | Q9F4F7 | Biochemical Sfp PPTase activity, qHTS | Potency, µM, for the others: largest response in the series, negative = inhibition, most hits filed as inhibitors | hit rate 3.5% among 310,000;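 note: the enzyme is Sfp with the accession as filed and its product quenches rhodamine fluorescence; potency is the fitted concentration of half-maximal effect; 0% = enzyme reaction without inhibitor and -100% = no enzyme wells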
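Fluorescence-quenching assay: 15 nM Sfp-PPTase preincubated 15 min at room temperature with compound, then 5 uM rhodamine-CoA and 12.5 uM BHQ-2-labelled YbbR peptide added. Fluorescence (ex 525/em 598 nm) read at start and after 30 min; difference gives rate.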
Active calls of the source: *; ? = inconclusive; nt = not tested or not shown; [ ] = remark or other dose. Unless noted, calls come from the whole dose curve; as a rule, active = well fitted curve in the direction sought with a large enough effect; inconclusive = small, poorly fitted or top-dose-only effect, or another doubt; inactive = no such curve, though single readings can be large; an effect the other way counts as inactive or inconclusive. Unless noted, % is set by controls: 0 for no effect and ±100 for the full control effect.

SMILES	FBPA coupling cs	Tau FP inhib	Tau ThT inhib	Tau fluor counter	Sfp inh
O=C(CSc1nc2sc3c(c2c(=O)n1-c1ccccc1)CCCC3)N/N=C/c1ccc(C(=O)O)cc1	2	nt	nt	nt	-1%
COc1ccc2sc(/C=C/c3ccccc3O)[n+](C)c2c1	0	12%	?	16µM*[fluorescent]	56µM*
COC(=O)c1scc(C)c1S(=O)(=O)Nc1ccc(C)cc1	-24	2%	1%	-1%	50µM*
CN(C)c1ccc(CNc2nc(-c3ccco3)nn2C(=O)c2cccc([N+](=O)[O-])c2)cc1	nt	9%	?	13µM*[quencher]	nt
CCOc1ccccc1N1CCN(S(=O)(=O)c2ccc(C3CCCCC3)cc2)CC1	nt	2%	-7%	-22%	nt
O=C(O)CC12CSc3[nH]c(=O)sc3C1c1ccccc1OC2=O (stereo not drawn)	-11	?	25µM*	-19%	14µM*
Cc1ccccc1/C=N/Nc1nc2ccccc2c(=O)n1O	-1	4%	nt	-12%	32µM*
CCN1/C(=C/C=C/c2sc3ccccc3[n+]2CC)Sc2ccccc21	nt	nt	nt	nt	79µM*
O=C(O)C1Nc2c(cccc2C(F)(F)F)C2C=CCC12 (stereo not drawn)	3	nt	nt	nt	50µM*
CC1(C)OC(c2ccccc2)=C/C(=C\C=N\NC(=O)c2ccncc2)O1	-1	?	11µM*	?	3%
O=Cc1ccc(-c2nc3ccccc3s2)o1	-1	-9%	?	-2%	2%
O=C(Cc1ccc(F)cc1)NCCc1csc2nc(-c3ccc(Cl)cc3)nn12	nt	-8%	-2%	-22%	nt
CC(C)=NO[C@@H](C)c1cc(-c2c(C)cc(C)cc2C)no1	2	-1%[11.6 µM]	-8%[11.5 µM]	-4%[11.6 µM]	14%
Oc1oc(-c2ccccc2)nc1C=NCc1ccccc1	1	0%	-13%	?	-8%
Cc1ccc(NC(=O)c2ccc(Cl)c(N3C(=O)C=CC3=O)c2)cc1	3	-13%	3%	-2%	2.8µM*
Cc1nc(COC(=O)c2cc(O)c3ccccc3c2O)cs1	-25	?	25µM*	?	28µM*
CCOC(=O)N1CCc2c(sc(NC(=O)CN3CCOCC3)c2C#N)C1	-1	3%	-12%	-13%	-6%
CC1=NN(c2nc(-c3ccc(C)cc3)cs2)C(=O)C1N=Nc1cccc(O)c1 (stereo not drawn)	-1	-16%	1.8µM*	?	-15%
COc1cc(OC)c(OC)cc1CN1CCN(Cc2ccc(SC)cc2)CC1	-1	1%	-4%	-6%	?
COc1ccc(N2C(=O)c3ccccc3C2=O)cc1	2	2%	-5%	5%	12%
Cc1ccccc1-n1cc(-c2ccccc2)nc1SCC(=O)Nc1ccc(F)cc1	nt	-13%	-11%	?	nt
CCCCN(CC)C(=O)CCCn1c(=O)c2cccn2c2ccccc21	nt	-10%	-20%	-16%	nt
O=C(Nc1ccn(Cc2c(F)c(F)c(F)c(F)c2F)n1)c1cccc(Cn2cc([N+](=O)[O-])cn2)c1	1	4%	2%	-24%	?
COc1ccc(OC)c(NC(=O)c2ccc3c(SCC(=O)O)c4c(nc3c2)CCCC4)c1	nt	-4%	?	-8%	nt
NC(=O)CC(NSc1ccccc1[N+](=O)[O-])C(=O)O (stereo not drawn)	3	?	?	-16%	50µM*
SMILES	FBPA coupling cs	Tau FP inhib	Tau ThT inhib	Tau fluor counter	Sfp inh
CN1CC(=O)N(CC(=O)N2N=C(c3ccc(Cl)cc3)CC2c2ccco2)C1=O (stereo not drawn)	-4	-4%	-4%	-5%	20µM*
O=C1c2cccc3cccc(c23)C(=O)N1c1ccncc1	1	-3%	-1%	-3%	8%
C=CCn1c(O)c(C2=c3ccccc3=NC2=O)sc1=Nc1ccc(O)cc1	2	?	13µM*	13µM*[quencher]	-13%
Cc1ccc(C(=O)O)cc1-c1ccc(/C=C2\SC(=O)N(CC(=O)Nc3ccccc3)C2=O)o1	-1	1%	?	2%	18µM*
N#CC1=C(N)Oc2n[nH]c(-c3ccccc3)c2C1c1cccnc1 (stereo not drawn)	2	-11%	?	-14%	15%
CC1(C)Cc2c(c(N3CCCC3)[nH]c(=S)c2C#N)CO1	4	-2%	-2%	-4%	40µM*
CCCSc1nc2sc3c(c2c(=O)n1Cc1ccccc1)CC(C)(CC)OC3 (stereo not drawn)	nt	1%	-12%	-9%	nt

Source: PubChem BioAssay (National Center for Advancing Translational Sciences (NCATS))
